Shown is part of a subset that was picked to be rich in the strongest signals.

These results are taken from the supplement of paper PMC8728848.

What all share (test): glycan array binding signal (z-score within array); higher = stronger binding
What all share (conditions): glycan notation: IUPAC condensed, linker removed

Assay [1] concerns the target Fuc(a1-2)Gal(b1-3)GalNAc(b1-3)Gal. The procedure, abridged: (§1)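 Glycan array data came from 3228 arrays in the Consortium for Functional Glycomics database, and only arrays with an available protein sequence were kept. Glycan names were put into IUPAC-condensed notation, and columns mapping to the same glycan were averaged. The binding signal is a within-array Z-score, averaged across arrays of one protein sequence run at different concentrations or buffers and across linkers. A negative Z-score can be read as non-binding.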

For the next assay, the target named is Fuc(a1-2)Gal(b1-4)GlcNAc. In a few lines:
as §1

Assay [2] concerns the target Fuc(a1-2)Gal(b1-4)GlcNAc(b1-3)Gal(b1-4)GlcNAc. In a few lines: as §1
The target in assay [3] is Fuc(a1-2)Gal(b1-4)GlcNAc6S. The procedure, abridged: as §1
Assay [4] addresses Fuc(a1-2)[Gal(a1-3)]Gal(b1-3)GlcNAc. The procedure, abridged:
as §1

For assay [5], the target named is Fuc(a1-3)[Gal3S(b1-4)]GlcNAc6S. In a few lines: as §1
In the next assay the target is Gal(b1-2)Gal. In a few lines:
as §1

For assay [6], the target named is Gal(b1-3)GlcNAc(b1-2)Man(a1-3)[Gal(b1-3)GlcNAc(b1-2)Man(a1-6)]Man(b1-4)GlcNAc(b1-4)GlcNAc. In a few lines:
as §1

The target of assay [7] is Gal(b1-3)[Fuc(a1-4)]GlcNAc(b1-3)Gal(b1-4)[Fuc(a1-3)]GlcNAc. The procedure, abridged:
as §1

The target of assay [8] is Gal(b1-4)GlcNAc(b1-3)[GlcNAc(b1-6)]Gal(b1-4)GlcNAc. In a few lines: as §1
In a further assay the target is Gal3S(b1-3)GlcNAc. In a few lines: as §1
For a further assay, the target named is Gal3S(b1-4)Glc6S. In a few lines:
as §1

In assay [9] the target is Gal3S(b1-4)[Fuc(a1-3)]Glc. The procedure, abridged: as §1
Assay [10] deals with GlcNAc(b1-3)Gal(b1-3)GalNAc. In a few lines:
as §1

Assay [11] addresses GlcNAc(b1-4)GlcNAc(b1-4)GlcNAc. The procedure, abridged:
as §1

Assay [12] addresses GlcNAc(b1-4)GlcNAc(b1-4)GlcNAc(b1-4)GlcNAc(b1-4)GlcNAc. The procedure, abridged: as §1
Assay [13] deals with Man(a1-2)Man(a1-2)Man(a1-3)Man. In a few lines: as §1
Assay [14] concerns the target Man(a1-2)Man(a1-3)[Man(a1-2)Man(a1-6)]Man(a1-6)[Man(a1-2)Man(a1-2)Man(a1-3)]Man(b1-4)GlcNAc(b1-4)GlcNAc. The procedure, abridged: as §1
Assay [15] addresses Man(a1-2)Man(a1-3)[Man(a1-6)]Man(a1-6)[Man(a1-2)Man(a1-3)]Man(b1-4)GlcNAc(b1-4)GlcNAc. In a few lines: as §1
Assay [16] concerns the target Neu5Ac(a2-3)Gal(b1-4)[Fuc(a1-3)]GlcNAc(b1-6)[Gal(b1-3)]GalNAc. In a few lines: as §1
In assay [17] the target is Neu5Ac(a2-6)Gal(b1-4)GlcNAc6S. In a few lines: as §1
Assay [18] has as its target Fuc(a1-2)[Gal(a1-3)]Gal(b1-4)Glc. The procedure, abridged: as §1
Assay [19] deals with Fuc(a1-2)[GalNAc(b1-3)]Gal. In a few lines: as §1
The target of the next assay is Gal(a1-3)Gal(b1-4)Glc. In a few lines: as §1
Assay [20] addresses Gal(a1-3)Gal(b1-4)[Fuc(a1-3)]GlcNAc. The procedure, abridged:
as §1

Assay [21] has as its target Gal(b1-3)[GlcNAc(b1-6)]GalNAc. In a few lines: as §1
Another assay addresses Gal(b1-4)Glc6S. The procedure, abridged:
as §1

In assay [22] the target is Gal(b1-4)GlcNAc(b1-3)Gal(b1-4)GlcNAc. The procedure, abridged:
as §1

The target in the next assay is Gal3S4S(b1-4)GlcNAc. The procedure, abridged:
as §1

For a further assay, the target named is Gal3S6S(b1-4)GlcNAc6S. In a few lines: as §1
The target in the next assay is Gal6S(b1-4)GlcNAc6S. The procedure, abridged:
as §1

A further assay addresses Man(a1-3)[Man(a1-6)]Man. The procedure, abridged:
as §1

Assay [23] deals with Man(a1-3)[Man(a1-6)]Man(b1-4)GlcNAc(b1-4)GlcNAc. In a few lines: as §1
Assay [24] deals with Neu5Ac(a2-3)Gal(b1-3)GalNAc6S. The procedure, abridged:
as §1

Assay [25] concerns the target Neu5Ac(a2-3)Gal(b1-3)GlcNAc6S. In a few lines:
as §1

For assay [26], the target named is Neu5Ac(a2-3)Gal(b1-4)GlcNAc6S. In a few lines:
as §1

Assay [27] concerns the target Neu5Ac(b2-6)Gal(b1-4)GlcNAc. In a few lines:
as §1

For assay [28], the target named is Neu5Gc(a2-3)Gal(b1-4)[Fuc(a1-3)]GlcNAc. In a few lines:
as §1

The target in assay [29] is Neu5Gc(a2-6)Gal(b1-4)GlcNAc. In a few lines: as §1

B1: SLLPI (Mus musculus), Q9D9X8 (protein)
chain: MGICMSMYTQVLVPVDADGDHHILWSRFYERWGSCFNPCAGLVNCLPPHSSALYLCHRMEARSRAPRRQLCPPGITWLALAYLLSCLLASSKAKVFSRCELAKEMHDFGLDGYRGYNLADWVCLAYYTSGFNTNAVDHEADGSTNNGIFQISSRRWCRTLASNGPNLCRIYCTDLLNNDLKDSIVCAMKIVQEPLGLGYWEAWRHHCQGRDLSDWVDGCDF
For the molecule B1, the “glycan array binding signal (z-score)” value in assay [1] was 0.084; in the assay with Fuc(a1-2)Gal(b1-4)GlcNAc, -0.019; in [2], -0.448; in [3] it was 0.445; in [4], -0.779; in [5] it was 3.34. Besides, the “glycan array binding signal (z-score)” value in the assay with Gal(b1-2)Gal was 0.362; in assay [6], -0.288; in assay [7] it was -0.236; in assay [8], -0.03; with Gal3S(b1-3)GlcNAc, 3.28; in the assay with Gal3S(b1-4)Glc6S it was 3.45. Also, the “glycan array binding signal (z-score)” value in assay [9] was 1.15; in [10], 3.21; in [11], 1.92; in [12] it was -0.401; in [13], -0.502; in assay [14], -0.652. Moreover, the “glycan array binding signal (z-score)” value in assay [15] was 0.317; in assay [16] it was -0.335; in assay [17], 3.29.

B2: Mcg Light Chain Dimer (Homo sapiens), Q6PIK1 (protein)
chain: MAGFPLLLTLLTHCAGSWGQSLLTQPPSVSGTPGQRVTISCSGSSSNIGINYVYWYQQIPGTAPKLLISTNDQRPSGVPDRFSGSKSGTSASLAIGGLRSEDEAHYYCAAWDDSMSGPGYAFGTGTKVTVLRQPKANPTVTLFPPSSEELQANKATLVCLISDFYPGAVTVAWKADGSPVKAGVETTKPSKQSNNKYAASSYLSLTPEQWKSHRSYSCQVTHEGSTVEKTVAPTECS
Regarding B2, the “glycan array binding signal (z-score)” value in assay [1] was -0.611; in assay [18], -1.02; in [19], 0.344; in assay [5] it was 4.13; in the assay with Gal(a1-3)Gal(b1-4)Glc it was -1.04; in assay [20], 0.315. Also, the “glycan array binding signal (z-score)” value in [21] was -0.568; in the assay with Gal(b1-4)Glc6S, 0.905; in assay [22] it was -0.321; in [9] it was -0.54; with Gal3S4S(b1-4)GlcNAc it was 3.63; with Gal3S6S(b1-4)GlcNAc6S it was 5.67. The “glycan array binding signal (z-score)” value in the assay with Gal6S(b1-4)GlcNAc6S was 0.505; with Man(a1-3)[Man(a1-6)]Man, -1.04; in assay [23] it was -0.305; in [24], 2.88; in assay [25] it was 1.73; in [26] it was 2.96. The “glycan array binding signal (z-score)” value was -0.955 in assay [27], 1.2 in assay [28] and 0.325 in assay [29].
